Experimental data published in PubChem BioAssay (Tox21).
Values without a mark were called inactive. Results filed as inconclusive are left out. A call without a number means that no potency is given here. Calls of active or inactive are those of the source. Unless noted, calls follow the shape of the dose curve; as a rule, active = well fitted curve in the direction sought with a large enough effect in the repeat runs; inconclusive = weak or mixed curves; inactive = no such curve, though single readings can be large; an effect the other way counts as inactive or inconclusive.

What was measured:
[1] = A CellTox Green Cytotoxicity Assay to monitor cytotoxicity in HepG2 cells - 8 hour (AID 1224890); also: nearly all actives have a fitted effect of over 45% in size; also: potency is read from the fitted curve at half-maximal effect
Method in brief: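 Real-time cytotoxicity: fluorescence of a cell-impermeant cyanine dye binding DNA of dead HepG2 cells, measured repeatedly (0–40 h) during compound exposure at 37 C. Cells seeded 600/well with reagent, dosed after 5 h.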

[2] = qHTS assay to identify small molecule antagonists of the estrogen receptor alpha (ER-alpha) signaling pathway using the BG1 cell line in the presence of 0.1 nM 17-beta-estradiol - cell viability counter screen (AID 1259241); also: nearly all actives have a fitted effect of over 40% in size
Method in brief: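 Live-cell protease activity (CellTiter-Fluor fluorescence, 30 min) was read in the same wells after VM7Luc4E2 cells had been exposed to compounds with 0.1 nM 17beta-estradiol for 22 hr at 37C.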

[3] = qHTS assay to identify small molecule antagonists of the androgen receptor (AR) signaling pathway using the MDA cell line in the presence of 0.5 nM R1881 - cell viability counter screen (AID 1259242); also: nearly all actives have a fitted effect of over 45% in size
Method in brief: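 Live-cell protease activity was measured by CellTiter-Fluor fluorescence after 30 min. Before that, MDA-kb2 MMTV-luciferase cells had 16 hr at 37C without CO2, exposed to test compounds and 0.5 nM R1881 final.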

[4] = molecular target: Androgen receptor (Homo sapiens) (UniProt P10275); test: qHTS assay to identify small molecule antagonists of the androgen receptor (AR) signaling pathway using the MDA cell line in the presence of 0.5 nM R1881 (AID 1259243); also: nearly all actives have a fitted effect of over 50% in size; also: potency is read from the fitted curve at half-maximal effect
Method in brief: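 Luminescent reporter readout (ONE-Glo, 30 min, room temperature) after 16 hr co-treatment of MDA-kb2 cells with test compounds and 0.5 nM R1881 final, at 37C without CO2. The MMTV-driven luciferase responds to both AR and GR.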

[5] = molecular target: Estrogen receptor (Homo sapiens) (UniProt P03372); test: qHTS assay to identify small molecule antagonists of the estrogen receptor alpha (ER-alpha) signaling pathway using the BG1 cell line in the presence of 0.1 nM 17-beta-estradiol (AID 1259244); also: nearly all actives have a fitted effect of over 50% in size; also: potency is read from the fitted curve at half-maximal effect
Method in brief: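 Luciferase luminescence (ONE-Glo, 30 min at room temperature) was read after 22 hr at 37C exposure to compounds plus 17beta-estradiol at 0.1 nM final. Cells were VM7Luc4E2 with endogenous ER-alpha and an ERE-driven luciferase, pre-cultured 5 days in hormone-depleted medium.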

[6] = qHTS assay to identify small molecule HDAC inhibitors (AID 1259364); also: top concentration of the series differs between compounds; nearly all actives have a fitted effect of over 45% in size
Method in brief: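 Luminescence read after 30 min room-temperature HDAC-Glo incubation measures cellular class I/II HDAC activity. Compounds were applied for 2 hr at 37 C to HCT-116 wild-type cells seeded the day before.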

[7] = qHTS assay to identify small molecule HDAC inhibitors - cell viability counter screen (AID 1259365); also: series mostly up to about 92 µM; nearly all actives have a fitted effect of over 50% in size
Method in brief: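 HCT-116 (wild type), 1,500 cells/well, overnight 37C/5% CO2; compound in DMSO 2hr; CellTiter-Glo 30min RT; luminescence read.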

[8] = qHTS assay to identify small molecule agonists of the sonic hedgehog signaling (Shh) pathway - cell viability counter screen (AID 1259366); also: nearly all actives have a fitted effect of over 50% in size
Method in brief: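 CellTiter-Fluor fluorescence read-out, 1 hr at 37C, added after 23hr compound exposure. Cells: 3T3 Gli1-Luc, an NIH/3T3 clone with stably integrated Gli1-Luc reporter, plated 4hr before compound.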

[9] = qHTS assay to identify small molecule antagonists of the sonic hedgehog signaling (Shh) pathway - cell viability counter screen (AID 1259367); also: nearly all actives have a fitted effect of over 55% in size
Method in brief: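 CellTiter-Fluor signal in conditioned medium-stimulated 3T3 Gli1-Luc cells, 23 hr compound exposure, 37C.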

[10] = qHTS assay to identify small molecule agonists of the sonic hedgehog signaling (Shh) pathway (AID 1259368; calls by dose curve;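 also: NIH/3T3-derived 3T3Gli1-Luc cells carrying a stable Gli1-driven firefly luciferase reporter; series mostly up to about 92 µM; nearly all actives have a fitted effect of over 15% in size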)
Method in brief: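 Luminescence was read after 30 min at room temperature with luciferase reagent. Before that, 3T3Gli1-Luc cells (NIH/3T3 clone, stable Gli1-Luc reporter; 2,000/well) were exposed to compounds for 24 hr at 37C, 5% CO2, compounds being added 4 hr post-plating.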

[11] = qHTS assay to identify small molecule agonists of the androgen receptor (AR) signaling pathway in the presence of an antagonist - cell viability counter screen (AID 1259379); also: nearly all actives have a fitted effect of over 25% in size; also: potency is read from the fitted curve at half-maximal effect
Method in brief: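 Cytotoxicity counter-screen run in the same wells as the nilutamide-challenged (3.0 µM final) AR agonist assay in MDA-kb2 cells. Compounds tested at 15 concentrations for 16 h, 37 °C without CO2; CellTiter-Fluor fluorescence read.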

[12] = qHTS assay to identify small molecule agonists of the estrogen receptor beta (ER-beta) signaling pathway - cell viability counter screen (AID 1259380); also: nearly all actives have a fitted effect of over 30% in size
Method in brief: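 Cell viability counter screen: CellTiter-Glo luminescence (30 min, room temperature) measured in the same wells as the beta-lactamase readout, after 16 hr compound exposure at 37C of ER-beta-bla HEK293T cells in 2% charcoal-stripped FBS medium.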

[13] = molecular target: Androgen receptor (Homo sapiens) (UniProt P10275); test: qHTS assay to identify small molecule agonists of the androgen receptor (AR) signaling pathway in the presence of an antagonist (AID 1259381; calls by dose curve; also: nearly all actives have a fitted effect of over 15% in size)
Method in brief: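 Agonist-mode confirmation run against 3.0 uM final nilutamide: compounds titrated at 15 concentrations onto MDA-kb2 MMTV-luciferase reporter cells. Luminescence measured with ONE-Glo following 16 hr incubation, 37C, 0% CO2.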

[14] = qHTS assay to identify small molecule antagonists of the estrogen receptor beta (ER-beta) signaling pathway - cell viability counter screen (AID 1259382);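 also: HEK293T cells carrying ER-beta-UAS-bla reporter stimulated with estradiol; series mostly up to about 92 µM; nearly all actives have a fitted effect of over 55% in size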
Method in brief: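 Cytotoxicity was measured in the same wells by CellTiter-Glo luminescence after 30 min at room temperature. Cells were ER-beta-bla HEK293T in charcoal-stripped serum, given compound together with 1 nM E2 and incubated 16 h at 37C.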

[15] = molecular target: Estrogen receptor (Homo sapiens) (UniProt P03372); test: qHTS assay to identify small molecule agonists of the estrogen receptor alpha (ER-alpha) signaling pathway in the presence of an antagonist (AID 1259383; calls by dose curve; also: top concentration of the series differs between compounds; nearly all actives have a fitted effect of over 15% in size)
Method in brief: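 Agonist-mode confirmation run in the presence of 10.0nM (final) ICI-182,780 antagonist. The reporter was ERE-driven luciferase in VM7Luc4E2 cells, grown in charcoal-stripped serum. Cells were exposed to 15-concentration compound series for 22hr, then ONE-Glo luminescence was read.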

[16] = qHTS assay to identify small molecule agonists or antagonists of the thyroid stimulating hormone receptor (TSHR) signaling pathway - wild type cell line counter screen (AID 1259384; calls by dose curve)
Method in brief: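 Counter screen in untransfected Hek293: compounds (15-point titration, triplicate) plus phosphodiesterase inhibitor Ro20-1724 added after 18 h plating; 30 min RT. Intracellular cAMP via competitive d2/cryptate immunoassay, 1 h incubation.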

[17] = qHTS assay to identify small molecule phospholipidosis (PLD) inducers (AID 1259344; active = well fitted curve in the direction sought with a large enough effect; an effect the other way counts as inactive or inconclusive)
Method in brief: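 Accumulated phospholipid, stained red by LipidTOX during 24 h compound treatment of HepG2 cells at 37 C, is quantified from images as pit number and intensity, normalised per cell using Hoechst-stained nuclei.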

[18] = qHTS assay to identify small molecule antagonists of the sonic hedgehog signaling (Shh) pathway (AID 1259369; calls by dose curve; also: nearly all actives have a fitted effect of over 45% in size)
Method in brief: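 Antagonist mode: compound added to 3T3 Gli1-Luc cells followed by conditioned-medium stimulation, 24 h at 37 C, 5% CO2. Inhibition taken as loss of Gli1-driven luciferase luminescence.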

[19] = molecular target: Estrogen receptor beta (Homo sapiens) (UniProt Q92731); test: qHTS assay to identify small molecule agonists of the estrogen receptor beta (ER-beta) signaling pathway (AID 1259377; active = well fitted activation curve with a large enough effect in the signal ratio in the repeat runs, not every such curve was filed as active; the % refers to the signal ratio)
Method in brief: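 Beta-lactamase reporter readout: fluorescence of LiveBLAzer B/G FRET substrate after 2 h at room temperature, following 16 h compound treatment of ER-beta-UAS-bla HEK293T cells at 37C in 2% charcoal-stripped FBS medium.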

[20] = molecular target: Estrogen receptor beta (Homo sapiens) (UniProt Q92731); test: qHTS assay to identify small molecule antagonists of the estrogen receptor beta (ER-beta) signaling pathway (AID 1259378; active = well fitted inhibition curve with a large enough effect in the signal ratio in the repeat runs, not every such curve was filed as active; the % refers to the signal ratio)
Method in brief: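 Antagonist mode: compounds added to beta-lactamase reporter HEK293T ER-beta-UAS cells stimulated with E2 (1nM final), 16 hr at 37C. LiveBLAzer B/G FRET substrate, 2 hours room temperature, fluorescence read-out.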

Androgen receptor (Homo sapiens), sequence (P10275 whole entry, looked up): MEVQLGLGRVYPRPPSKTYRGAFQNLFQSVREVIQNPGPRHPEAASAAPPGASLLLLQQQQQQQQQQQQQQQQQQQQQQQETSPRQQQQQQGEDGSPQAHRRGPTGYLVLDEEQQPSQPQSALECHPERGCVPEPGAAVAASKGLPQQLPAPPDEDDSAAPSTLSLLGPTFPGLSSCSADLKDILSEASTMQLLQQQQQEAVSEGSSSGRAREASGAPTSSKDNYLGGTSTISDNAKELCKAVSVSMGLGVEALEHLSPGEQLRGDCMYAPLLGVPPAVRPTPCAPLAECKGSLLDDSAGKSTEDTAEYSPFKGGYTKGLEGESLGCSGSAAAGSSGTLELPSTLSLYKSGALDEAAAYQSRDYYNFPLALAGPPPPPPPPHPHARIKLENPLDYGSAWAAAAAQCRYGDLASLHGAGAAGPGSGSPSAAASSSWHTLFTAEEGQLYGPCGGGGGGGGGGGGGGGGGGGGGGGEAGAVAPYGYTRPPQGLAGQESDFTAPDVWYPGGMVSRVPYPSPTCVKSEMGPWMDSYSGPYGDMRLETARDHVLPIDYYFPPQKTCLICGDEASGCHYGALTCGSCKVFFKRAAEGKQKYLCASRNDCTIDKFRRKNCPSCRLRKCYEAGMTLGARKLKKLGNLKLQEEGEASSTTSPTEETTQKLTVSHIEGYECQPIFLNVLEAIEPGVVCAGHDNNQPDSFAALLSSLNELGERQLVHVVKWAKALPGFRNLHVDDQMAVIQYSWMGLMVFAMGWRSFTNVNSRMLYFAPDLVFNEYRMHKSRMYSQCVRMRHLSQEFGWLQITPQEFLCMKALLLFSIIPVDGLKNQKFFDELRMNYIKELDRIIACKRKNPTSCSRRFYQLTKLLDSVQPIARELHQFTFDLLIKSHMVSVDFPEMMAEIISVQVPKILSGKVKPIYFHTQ
Estrogen receptor beta (Homo sapiens), sequence (Q92731 whole entry, looked up): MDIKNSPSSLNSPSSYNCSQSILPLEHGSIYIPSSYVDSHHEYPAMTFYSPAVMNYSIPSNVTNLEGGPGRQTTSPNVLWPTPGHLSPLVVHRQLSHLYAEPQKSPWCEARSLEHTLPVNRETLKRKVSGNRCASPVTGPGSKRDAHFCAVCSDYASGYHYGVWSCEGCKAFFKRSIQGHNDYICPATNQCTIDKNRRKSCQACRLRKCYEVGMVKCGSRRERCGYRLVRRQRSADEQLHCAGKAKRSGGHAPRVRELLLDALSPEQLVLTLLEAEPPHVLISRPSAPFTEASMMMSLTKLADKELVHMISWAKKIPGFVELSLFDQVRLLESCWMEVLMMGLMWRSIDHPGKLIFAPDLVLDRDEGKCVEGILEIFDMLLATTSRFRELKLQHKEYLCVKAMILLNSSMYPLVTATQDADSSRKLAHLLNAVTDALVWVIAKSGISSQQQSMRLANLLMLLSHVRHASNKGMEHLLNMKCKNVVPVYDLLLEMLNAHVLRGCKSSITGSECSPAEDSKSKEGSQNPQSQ
Estrogen receptor (Homo sapiens), sequence (P03372 whole entry, looked up): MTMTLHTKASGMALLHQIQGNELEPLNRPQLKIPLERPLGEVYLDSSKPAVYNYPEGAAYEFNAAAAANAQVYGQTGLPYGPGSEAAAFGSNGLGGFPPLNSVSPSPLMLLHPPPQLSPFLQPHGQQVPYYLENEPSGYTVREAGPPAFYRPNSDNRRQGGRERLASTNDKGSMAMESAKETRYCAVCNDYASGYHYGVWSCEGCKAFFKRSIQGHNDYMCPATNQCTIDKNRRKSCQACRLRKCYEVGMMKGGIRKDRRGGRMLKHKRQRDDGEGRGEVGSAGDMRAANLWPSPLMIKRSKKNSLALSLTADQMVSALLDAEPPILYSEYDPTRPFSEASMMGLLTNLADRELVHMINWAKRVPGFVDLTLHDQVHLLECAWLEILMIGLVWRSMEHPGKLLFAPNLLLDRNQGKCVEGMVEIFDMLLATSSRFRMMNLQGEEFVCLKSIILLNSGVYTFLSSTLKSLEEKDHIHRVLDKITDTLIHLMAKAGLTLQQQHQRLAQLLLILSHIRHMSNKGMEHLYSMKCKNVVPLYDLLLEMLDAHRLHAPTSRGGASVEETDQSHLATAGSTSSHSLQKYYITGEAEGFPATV

For `CCOP(=S)(OCC)SCCl`, the Potency [1] was “inactive”, the outcome [2] was “inactive” and the Potency [3] was “inactive”. For the same molecule, the Potency [4] was “inactive”, the Potency [5] was “inactive” and the Potency [6] was “inactive”. The outcome [7] was “inactive”, the Potency [8] was “inactive” and the Potency [9] was “inactive”. For the same molecule, the outcome [10] was “inactive”, the Potency [11] was “inactive” and the Potency [12] was “inactive”. The Potency [13] was “inactive”, the Potency [14] was “inactive” and the Potency [15] was “inactive”. For the same molecule, the outcome [16] was “inactive”.

In the case of `COc1cc(CCN)cc(OC)c1OC`, the Potency [1] is reported as “inactive”, the outcome [2] is reported as “inactive” and the Potency [3] is reported as “inactive”. The Potency [5] was “inactive”, the Potency [17] was “inactive” and the Potency [6] was “inactive”. For the same molecule, the outcome [7] was “inactive”, the Potency [8] was “inactive” and the Potency [9] was “inactive”. The outcome [10] was “inactive”, the Potency [18] was “inactive” and the Potency [19] was “inactive”. The Potency [11] was “inactive”, the Potency [12] was “inactive” and the Potency [14] was “inactive”. For the same molecule, the Potency [15] was “inactive” and the outcome [16] was “inactive”.

For `CCOC(=O)NC(C)(C)Cc1ccc(Cl)cc1`, the Potency [1] was “inactive”, the outcome [2] was “inactive” and the Potency [3] was “inactive”. For the same molecule, the Potency [5] was “inactive”, the PLD induction [17] was 18.3% [at 1.53 µM] and the Potency [6] was “inactive”. For the same molecule, the outcome [7] was “inactive”, the Potency [8] was “inactive” and the Potency [9] was “inactive”. For the same molecule, the outcome [10] was “inactive”, the Potency [11] was “inactive” and the Potency [12] was “inactive”. The Potency [13] was “inactive”, the Potency [14] was “inactive” and the Potency [15] was “inactive”.

With `O=C(Cl)/C=C/C(=O)Cl` the Potency [1] was “inactive”, the outcome [2] was “inactive” and the Potency [3] was “inactive”. For the same molecule, the Potency [4] was “inactive”, the Potency [5] was “inactive” and the Potency [6] was “inactive”. The outcome [7] was “inactive”, the Potency [9] was “inactive” and the outcome [10] was “inactive”. The Potency [19] was “inactive”, the Potency [11] was “inactive” and the Potency [12] was “inactive”. For the same molecule, the Potency [13] was “inactive”, the Potency [14] was “inactive” and the Potency [15] was “inactive”.

For `C[C@H](N)C(=O)c1ccccc1`, the Potency [1] was “inactive”, the outcome [2] was “inactive” and the Potency [3] was “inactive”. The Potency [4] was “inactive”, the Potency [5] was “inactive” and the Potency [17] was “inactive”. The Potency [6] was “inactive”, the outcome [7] was “inactive” and the Potency [8] was “inactive”. For the same molecule, the Potency [9] was “inactive”, the outcome [10] was “inactive” and the Potency [18] was “inactive”. The Potency [19] was “inactive”, the Potency [11] was “inactive” and the Potency [12] was “inactive”. For the same molecule, the Potency [13] was “inactive”, the Potency [14] was “inactive” and the Potency [15] was “inactive”. The outcome [16] was “inactive”.

In the case of `CCCN1CCC[C@@H]2Cc3nc(N)ncc3C[C@H]21`, the Potency [1] is reported as 23.9 µM (active), the outcome [2] is reported as “inactive” and the Potency [3] is reported as “inactive”. The Potency [5] was “inactive”, the Potency [17] was “inactive” and the Potency [6] was “inactive”. For the same molecule, the outcome [7] was “inactive”, the Potency [8] was “inactive” and the Potency [9] was “inactive”. For the same molecule, the outcome [10] was “inactive”, the Potency [18] was “inactive” and the Potency [11] was “inactive”. For the same molecule, the Potency [12] was “inactive”, the Potency [14] was “inactive” and the Potency [15] was “inactive”.

With `CCOC1Oc2ccc(OS(C)(=O)=O)cc2C1(C)C` (stereo not drawn) the Potency [1] was “inactive”, the outcome [2] was “inactive” and the Potency [3] was “inactive”. For the same molecule, the Potency [4] was 60.6 µM (active), the Potency [5] was 54 µM (active) and the Potency [6] was “inactive”. For the same molecule, the outcome [7] was “inactive”, the Potency [8] was “inactive” and the Potency [9] was “inactive”. The outcome [10] was “inactive”, the Potency [19] was “inactive” and the outcome [20] was “inactive”. The Potency [11] was 68 µM (active), the Potency [12] was “inactive” and the Potency [13] was “inactive”. For the same molecule, the Potency [14] was “inactive”, the Potency [15] was “inactive” and the outcome [16] was “inactive”.

With `CN(C)C(=O)Oc1cc(OC(=O)N(C)C)cc(C(O)CNC(C)(C)C)c1` (stereo not drawn) the Potency [1] was “inactive”, the outcome [2] was “inactive” and the Potency [3] was “inactive”. The Potency [4] was “inactive”, the Potency [5] was “inactive” and the Potency [17] was “inactive”. The Potency [6] was “inactive”, the outcome [7] was “inactive” and the Potency [9] was “inactive”. The outcome [10] was “inactive”, the Potency [18] was “inactive” and the Potency [19] was “inactive”. The outcome [20] was “inactive”, the Potency [11] was “inactive” and the Potency [12] was “inactive”. The Potency [13] was “inactive”, the Potency [14] was “inactive” and the Potency [15] was “inactive”.
